Only a selection was taken, and hits are over-represented in it overall.
ST2 IL33 inh: inhibitors of human ST2 (IL1RL1) binding to IL-33. Q01638. AlphaLISA ST2-Fc/biotin-IL-33 interaction, 1 h. inhibition, % for hits at 17 µM. actives 2.3% (n = 78,000); in the data active means inhibition above about 30%
Target sequence (Q01638 whole entry, looked up): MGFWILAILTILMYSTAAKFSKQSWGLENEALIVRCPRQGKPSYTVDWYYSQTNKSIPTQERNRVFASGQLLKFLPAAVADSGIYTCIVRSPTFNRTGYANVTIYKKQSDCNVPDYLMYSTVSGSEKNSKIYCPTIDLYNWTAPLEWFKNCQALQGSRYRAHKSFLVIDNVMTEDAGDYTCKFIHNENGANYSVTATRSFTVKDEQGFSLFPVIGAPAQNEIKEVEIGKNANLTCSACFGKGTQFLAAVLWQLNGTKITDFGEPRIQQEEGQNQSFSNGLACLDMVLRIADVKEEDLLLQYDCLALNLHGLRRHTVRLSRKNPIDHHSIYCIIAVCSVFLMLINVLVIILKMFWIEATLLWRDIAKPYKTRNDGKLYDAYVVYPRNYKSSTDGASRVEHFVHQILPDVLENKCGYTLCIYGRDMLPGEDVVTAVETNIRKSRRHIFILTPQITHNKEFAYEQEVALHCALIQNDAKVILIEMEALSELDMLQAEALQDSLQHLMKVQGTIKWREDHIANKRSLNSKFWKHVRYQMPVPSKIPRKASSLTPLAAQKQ
Starred values were filed as active, the others as inactive; i = inactive; ! = not active in a repeat.

SMILES	ST2 IL33 inh
CC1=C[C@@H](CNC(=O)c2ccncc2)[C@H](C(C)C)C[C@H]1CC(=O)N1CCN(C)CC1	i
CCn1c(C2CCN(C(=O)c3cc4c(s3)CCCC4)CC2)nn(C)c1=O	i
O=C(Nc1ccc(Br)cc1)c1ccc(Cl)cc1Cl	i
Cc1cccn2c(=O)c3cc(C(=O)N4CCN(C)CC4)n(C)c3nc12	i
O=C(CNS(=O)(=O)c1cccs1)Nc1ccc(F)cc1	i
CC(C)C(Nc1ccc(C(F)(F)F)cc1[N+](=O)[O-])C(=O)O (configuration not stated)	i
CN1C(=O)N(CCCc2ccncc2)C(=O)C12CCN(Cc1ccsc1)CC2	i
Cc1ccc(N=Cc2c(Nc3ccccc3)nc3c(C)cccn3c2=O)cc1	i
CCSc1nnc2n(C)c(=O)c3c(n12)-c1ccccc1CC31CCCCC1	i
COc1cc(-c2oc(-c3ccc(O)c(OC)c3)c(C)c2C)ccc1O	i
COc1cccc(CN2CCN(Cc3nc(-c4ccc(Cl)cc4)no3)CC2CCO)c1 (configuration not stated)	i
CC1CCN(C(=O)CSc2cc(=O)n(C)c3ccccc23)CC1	i
O=C(NC[C@H]1O[C@@H](CO)[C@@H](O)[C@H]1N1CCN(c2ccccc2)CC1)c1ccc(F)c(Cl)c1	i
O=C(C1CC1)N1CCc2cc(Br)cc(S(=O)(=O)NCc3cccnc3)c21	i
OC[C@H]1O[C@@H](OCCc2ccccc2)[C@H](O)[C@@H](O)[C@@H]1O	i
COc1ccc(N2CCN(Cc3ccc4nonc4c3)C(C)C2)cc1 (configuration not stated)	31%*
Cc1nc2cc(-c3ccccc3)nn2c(C)c1CCC(=O)NC1CCCCCC1	i
CN(Cc1ccccc1)Cc1cn([C@H]2CO[C@H]3[C@@H]2OC[C@@H]3NC(=O)Nc2ccc(Oc3ccccc3)cc2)nn1	i
CC1CCc2sc(NC(=O)c3sc4ccccc4c3Cl)c(C(N)=O)c2C1 (configuration not stated)	i
CCOc1c(Nc2cccc(Cl)c2C)c(=O)c1=O	i
N#Cc1nc(-c2ccc(Cl)cc2)oc1NCc1ccco1	35%*!
Cc1ccc(NCN2C(=O)C3CCC(C)CC3C2=O)cc1Cl (configuration not stated)	i
CCN(CC)S(=O)(=O)c1ccc(Oc2ccc([N+](=O)[O-])cc2)cc1	i
CC12COc3ccccc3C1c1sc(=O)[nH]c1SC2 (configuration not stated)	32%*
Cc1ccc(O)c(CCc2ccc(O)c(S(=O)(=O)O)c2)n1	i
SMILES	ST2 IL33 inh
CCOc1cccc(C2NC(C(=O)O)C3C(=O)N(c4ccc(C)cc4)C(=O)C23)c1O (configuration not stated)	i
COc1ccc2cc3cc(C(=O)Nc4ccc(F)cc4F)oc3nc2c1	i
COc1cc(NC(=O)c2cc3cc4ccc(Cl)cc4nc3o2)cc(OC)c1OC	i
O=S(=O)(c1ccc2c(c1)OCCO2)N1CCC(n2cnc3cccnc32)CC1	98%*
CC(=O)Cc1nsc(NC(=O)c2ccc(C)cc2)n1	i
COc1ccc(NC2=C(N(C)C)C(=O)c3ccccc3C2=O)cc1	44%*
O=C(NCc1ccc(F)cc1)c1cc(-c2ccc(Cl)cc2)on1	i
CC(C)[C@@H](C)n1c(CCc2ccccc2)n[nH]c1=O	i
O=C(Nc1ccccc1C(=O)NCCN1CCOCC1)c1ccc(Cl)cc1Cl	i
COC(=O)C1=C(N)OC2=C(C(=O)CCC2)C1c1ccc(Br)cc1 (configuration not stated)	i
COc1ccc(N(CC(N)=O)S(C)(=O)=O)cc1Cl	i
Cc1ccc(N2C(=O)C3CCC(C)CC3C2=O)cc1Cl (configuration not stated)	i
O=C(O)c1cccc(NC(=O)c2cc3ccccc3o2)c1	i
CCc1[nH]c2ccc(CNC(=O)c3ccc4[nH]c(=O)[nH]c4c3)cc2c1C	i
Cc1cnccc1NCCn1cc(-c2ccc3c(c2)OCCO3)nn1	i
CC(C)CN(CC(C)C)S(=O)(=O)c1ccc(C(=O)Nc2nc3c(s2)CCCC3)cc1	i
CCOC(=O)c1c(N)n(-c2ccc(C)cc2C)c2nc3ccccc3nc12	i
COc1ccc(C2CC(c3ccccc3)=NN2C(=O)c2ccccc2)cc1 (configuration not stated)	i
CCOc1cc(/C=C2/C(=O)N(c3ccccc3)N=C2C)ccc1O	i
COc1cc(/C=C(\C#N)c2nc(-c3ccc(Br)cc3)cs2)ccc1O	33%*
COc1ccc(-c2nnc(NC(=O)c3ccc(Br)cc3)s2)cc1	i
Cc1ccc(C)c(S(=O)(=O)N=C2C=C(Nc3ccccc3)C(=O)c3ccccc32)c1	88%*
O=C(Nc1ccccc1F)c1ccc(Cl)cc1	i
O=[N+]([O-])c1ccc2nc(/C=C/c3ccco3)[nH]c2c1	32%*
CN(C)c1ccc(CNc2ccc3c(c2)ncn3C)cc1	46%*!
SMILES	ST2 IL33 inh
Cc1ccc2oc(-c3ccc(F)cc3)nc2c1	i
CN(C)c1ccc(C(=O)Nc2nc3ccc(Cl)cc3s2)cc1	i
O=C1NC(=O)/C(=C\c2ccc(Cl)cc2Cl)S1	31%*
CC12CC(NC(=O)N1c1ccc(F)cc1)c1ccccc1O2 (configuration not stated)	i
CN1C[C@@H](NC(=O)Nc2ccc(C(F)(F)F)cc2)C[C@H]1c1nc(-c2ccc(Cl)cc2)no1	i
CC(=O)Oc1ccc2c(=O)c(-c3ccccc3)c(C)oc2c1C	i
CCOc1ccc(-c2nnc3cccc(Cl)n23)cc1OC	41%*
CC1=C(C(=O)OCCOc2ccccc2)C(c2ccc(C)s2)NC(=O)N1C (configuration not stated)	i
CC(C)c1cc(C(=O)NC(Cn2ccnc2)C(C)C)nc2ncnn12 (configuration not stated)	30%*
CN1C[C@H](NC(=O)C2(S(=O)(=O)c3ccccc3)CC2)C[C@H]1CO	i
O=C(NC1CC1)C1CCC(=O)N1Cc1ccc(F)cc1 (configuration not stated)	i
O=C(c1csnn1)N1CCCC(N2CCN(c3cccc(C(F)(F)F)c3)CC2)C1 (configuration not stated)	i
Cc1ccc(N2C(=O)C(N3C(=O)c4cccc([N+](=O)[O-])c4C3=O)C2c2cccs2)cc1Cl (configuration not stated)	i
O=C(CCC1CCCN(C(=O)c2sccc2Cl)C1)NC1CC1 (configuration not stated)	i
COc1ccc(N=Cc2cc(Cl)cc([N+](=O)[O-])c2O)cc1Cl	i
CC(=O)N1CCN(c2ncccc2CNS(=O)(=O)N2CCCC2)CC1	i
CC1CCCC(C)N1C(=O)c1ccc(Cl)cc1 (configuration not stated)	i
COc1ccc(NC(=O)c2coc(=O)c3ccccc23)c(OC)c1	i
COc1ccc(N2CCN(c3ccc([N+](=O)[O-])c4cccnc34)CC2)c([N+](=O)[O-])c1	55%*
Cc1ccc(CN2CCn3nc(C(=O)NCCN(C)C)cc3C2)s1	i
Cc1c(O)ccc2c(=O)c(Oc3ccccc3)c(C(F)(F)F)oc12	i
Cc1ccn2c(=O)cc(COc3cccc(NC(=O)C(C)C)c3)nc2c1	i
Fc1ccc(CN2CCN(c3ccccn3)CC2)cc1Br	33%*
O=C1Nc2ccccc2N(O)N1c1c(F)cccc1F	i
N#Cc1c(C(F)(F)F)cc(-c2cccs2)nc1SCC(=O)Nc1ccc([N+](=O)[O-])cc1	38%*
